Most compounds without a hit are left out; they make up all but 6.8% or so of the library.
Pf Dd2 growth: blocks growth of Plasmodium falciparum Dd2 parasites. activity change, % at 10 µM. 2.3% of 94,000 active. P. falciparum Dd2 growth, SYBR Green, 72 h; stronger effect = lower value; in the data active means activity change below about -80%; inconclusive means no clear call, values can overlap the other calls
T cruzi growth: inhibitors of T. cruzi proliferation; T. cruzi beta-gal in NIH3T3, GalScreen luminescence, 90 h; inhibition, % at 8.34 µM; 5.9% of 77,000 active; AID 624255;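 active means mean inhibition above about 93%, with at least 55% of replicates each passing it, limit read from the data, passing the limit was not always enough; inconclusive means only one of those two conditions holds; inactive means neither condition holds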
C diff HTS: inhibitors of Clostridium difficile growth | AID 1259249 | 0.25% of 86,000 active | growth activity, negative = inhibition, % at 16 µg/mL (by protocol) | Clostridium difficile clinical isolate growth, OD600, 24 h; stronger effect = lower value;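 active means mean growth activity at or below -80% and every replicate also at or below -80%; inconclusive means mean at or below -80% but some replicate above -80%; inactive means mean growth activity above -80%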;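 further: 0% = DMSO wells and -100% = levofloxacin 16 µg/mL wells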
An asterisk follows results filed as active; ? = inconclusive; . = no result given.

SMILES	Pf Dd2 growth	T cruzi growth	C diff HTS
COc1cccc(-c2ccc([C@@H]3[C@H](CO)N(C(=O)C4CC4)C34CN(C(C)=O)C4)cc2)c1	2	.	0
COCC#Cc1ccc([C@H]2[C@@H](CO)N3CCCCN(C(=O)NC4CCCC4)C[C@H]23)cc1	-4	76	-3
C[C@@H]1CCCCO[C@@H](CN(C)Cc2ccc(Cl)c(Cl)c2)[C@H](C)CN([C@@H](C)CO)C(=O)c2cc(NC(=O)Cc3ccccc3)ccc2O1	-66	63	5
C/C=C/c1ccc([C@H]2[C@H]3CN(S(=O)(=O)c4cccc(C)c4)CCCCN3[C@H]2CO)cc1	-33	86	36
C[C@H](CO)N1C[C@H](C)[C@H](CN(C)Cc2ccc(C(F)(F)F)cc2)Oc2ccc(NC(=O)Nc3ccc(C(F)(F)F)cc3)cc2CC1=O	-33	37	12
C[C@@H]1CN([C@H](C)CO)C(=O)c2cccc(NC(=O)C3CCOCC3)c2O[C@H]1CN(C)Cc1ccc(-c2ccccc2)cc1	-84*	71	0
N#C[C@@H]1[C@@H](c2ccc(C#CC3CCCCC3)cc2)[C@H](CO)N1C(=O)Nc1ccc(F)cc1	-86*	.	0
CC(C)CC#Cc1cnc2c(c1)C(=O)N([C@H](C)CO)C[C@H](C)[C@H](CN(C)Cc1ccccc1F)O2	-19	56	14
COCCNC(=O)C[C@H]1C[C@@H]2c3cc(N(C)C)ccc3O[C@@H]2[C@@H](CO)O1	30	.	3
CCCNC(=O)N(C)C[C@@H]1Oc2cc(-c3ccncc3)ccc2S(=O)(=O)N([C@H](C)CO)C[C@@H]1C	-16	38	-2
C[C@H](CO)N1C[C@H](C)[C@@H](CN(C)C(=O)Nc2ccccc2)Oc2ccc(NC(=O)Nc3ccc(C(F)(F)F)cc3)cc2CC1=O	-85*	28	8
C[C@@H]1CN([C@H](C)CO)C(=O)c2cc(NC(=O)CCC(F)(F)F)ccc2O[C@@H](C)CCCCO[C@@H]1CN(C)S(=O)(=O)c1cccs1	-85*	68	6
Cc1ccc(S(=O)(=O)N(C)C[C@@H]2OCCCC[C@@H](C)Oc3ccc(NC(=O)Cc4ccccc4)cc3C(=O)N([C@H](C)CO)C[C@@H]2C)cc1	-81*	53	.
COc1ccc(CN(C)C[C@@H]2Oc3ccc(NC(=O)Cc4cn(C)c5ccccc45)cc3C(=O)N([C@H](C)CO)C[C@@H]2C)cc1	-32	39	1
COCC#Cc1ccc([C@H]2[C@@H](CO)N3C(=O)CN(C(=O)CN4CCOCC4)C[C@@H]23)cc1	21	.	3
CO[C@@H]1CN(C)C(=O)c2ccc(NC(=O)Nc3c(C)noc3C)cc2OC[C@@H](C)N(C)C[C@H]1C	21	32	.
O=C(c1cnccn1)N1CC[C@@H]2[C@H](CO)Nc3ccc(-c4ccccc4)cc3[C@@H]21	10	59	74
C[C@H]1CN([C@@H](C)CO)S(=O)(=O)c2ccc(C#Cc3ccccc3)cc2O[C@H]1CN(C)C(=O)C1CC1	-88*	74	-4
COc1cccc(-c2ccc(C3[C@H]4CNC[C@@H]3N4Cc3cncnc3)cc2)c1 (stereo partly drawn)	0	.	-1
C[C@H]1CCCCO[C@H](CN(C)Cc2ccc(C(F)(F)F)cc2)[C@@H](C)CN([C@@H](C)CO)C(=O)c2cc(NC(=O)Nc3ccc4c(c3)OCO4)ccc2O1	-30	74	.
C[C@@H]1CN([C@H](C)CO)C(=O)c2cc(N(C)C)ccc2O[C@@H](C)CCCCO[C@H]1CN(C)C(=O)Nc1ccc(C(F)(F)F)cc1	-60	41	3
COc1ccc2c3c(n(C)c2c1)[C@@H](CO)N(Cc1ccccc1F)CC31CCN(CC2CC2)CC1	-88*	.	4
COc1ccc(S(=O)(=O)N2CCCCN3[C@H](CO)[C@H](c4ccc(C#CC(C)C)cc4)[C@@H]3C2)cc1	9	81	6
C[C@H](CO)N1C[C@H](C)[C@@H](CN(C)C(=O)C2CC2)Oc2cc(C3=CCCCC3)ccc2S1(=O)=O	16	80	-4
C[C@H](CO)N1C[C@H](C)[C@@H](CN(C)Cc2ccc(C(=O)Nc3ccccc3N)cc2)Oc2c(NS(=O)(=O)c3ccc(F)cc3)cccc2C1=O	-44	.	4
SMILES	Pf Dd2 growth	T cruzi growth	C diff HTS
N#C[C@@H]1[C@H](c2ccc(C#CC3CCCC3)cc2)[C@@H](CO)N1C(=O)Cc1ccccn1	-76	.	-3
N#Cc1cccc(-c2ccc3c(c2)[C@@H]2[C@@H](CCN2Cc2ccc4c(c2)OCO4)[C@@H](CO)N3)c1	-55	22	-98*
C[C@@H]1CCCCO[C@H](CN(C)S(=O)(=O)c2ccc(Cl)cc2)[C@@H](C)CN([C@H](C)CO)C(=O)c2cc(NS(=O)(=O)c3ccc(Cl)cc3)ccc2O1	-15	32	-3
C[C@H](CO)N1C[C@H](C)[C@@H](CN(C)Cc2ccc(C(F)(F)F)cc2)Oc2c(NC(=O)CCCCCC(=O)Nc3ccccc3N)cccc2C1=O	-89*	.	-10
C[C@@H]1CN([C@@H](C)CO)C(=O)Cc2cc(NC(=O)Nc3ccc4c(c3)OCO4)ccc2O[C@H]1CN(C)Cc1ccc2c(c1)OCO2	-87*	70	6
C[C@H](CO)N1C[C@H](C)[C@H](CN(C)C(=O)Nc2cccc3ccccc23)Oc2c(NS(=O)(=O)c3ccccc3)cccc2C1=O	-18	30	1
CC(C)NC(=O)N(C)C[C@@H]1Oc2cc(C#CC(C)(C)O)ccc2S(=O)(=O)N([C@H](C)CO)C[C@H]1C	23	-22	1
Cc1noc(C)c1S(=O)(=O)Nc1ccc2c(c1)C(=O)N([C@@H](C)CO)C[C@@H](C)[C@@H](CN(C)S(=O)(=O)c1ccc(Cl)cc1)OCCCC[C@@H](C)O2	-77	75	8
CN1c2ccc(-c3cccc(C#N)c3)cc2[C@@H]2[C@@H](CCN2S(=O)(=O)c2ccccc2F)[C@H]1CO	-57	46	5
CCNC(=O)C[C@@H]1CC[C@H]2[C@@H](COC[C@@H](O)CN2C(=O)Nc2ccc(C(F)(F)F)cc2)O1	-32	-63	-100*
C[C@H](CO)N1C[C@H](C)[C@@H](CN(C)S(=O)(=O)c2ccc(Cl)cc2)Oc2ccc(NC(=O)CCCCCC(=O)Nc3ccccc3N)cc2C1=O	-86*	.	-6
CCNC(=O)C[C@H]1CC[C@@H]2[C@@H](COc3ccc(NC(=O)c4ccc5c(c4)OCO5)cc3C(=O)N2C)O1	-30	-10	-14
COc1ccccc1-c1ccc2c(c1)[C@@H]1[C@@H](CCN1C(=O)C1CCOCC1)[C@@H](CO)N2	-7	89	-16
CCC(=O)N1CC(=O)N2[C@H](CO)[C@@H](c3ccc(C#Cc4cccc(OC)c4)cc3)[C@@H]2C1	-18	.	-10
CCNC(=O)[C@@H]1[C@@H](CO)[C@@H]2Cn3c(ccc(-c4ccccc4)c3=O)[C@H]1N2C(=O)C1CC1	15	3	-1

Screens deposited in PubChem by Broad Institute.
